Our source for the Potency and viability change, negative = cytotoxic values is PubChem BioAssay (Tox21).

Results filed as inconclusive are left out. Where a call stands in place of a potency, no number is given. Active and inactive are the calls of the source. Calls come from the whole dose curve; as a rule, active = well fitted cell-killing curve with a large enough effect in the repeat runs; inconclusive = weak or mixed curves; inactive = flat fitted curve, though single readings scatter.

The assay in a line: qHTS assay to identify small molecule antagonists of the TGF-beta/Smad signaling pathway - cell viability counter screen (AID 1346824). Note: nearly all actives have a fitted effect of over 50% in size. The settings on record: SBE-bla HEK293T viability, CellTiter-Glo luminescence; series mostly up to 76.8 µM. The text has this:
U.S. Tox21 Program National Center for Advancing Translational Sciences [NCATS] NIH Chemical Genomics Center [NCGC] U.S. Environmental Protection Agency [EPA] National Institutes of Environmental Health Sciences [NIEHS] National Toxicology Program [NTP] U.S. Food and Drug Administration [FDA] Tox21 Assay Overview: Transforming growth factor beta (TGF-beta) superfamily consists of a large number of structurally related dimeric proteins that act as hormones or local mediators in regulating a wide range of biological functions. This superfamily includes TGF-betas themselves, the bone morphogenetic proteins (BMPs) and the activins. These ligands induce oligomerization of serine/threonine receptor kinases and phosphorylate the cytoplasmic signaling molecules of Smad protein family. CellSensor SBE-bla HEK 293T cell line (Life Technologies, Carlsbad, CA), responsive to TGF-beta was used to screen Tox21 10K compound library for identification of agonists/antagonists of the Smad signaling pathway. This cell line contains a beta-lactamase reporter gene under control of the Smad binding element (SBE) stably integrated into HEK 293T cells. Also cytotoxicity of the compounds was tested in parallel by measuring the cell viability using CellTiter-Glo assay system in the same wells.
Tox21 Assay Protocol Summary: SBE-bla HEK 293T cells were dispensed at 4,000/well in 5 uL of assay medium into black wall/clear-bottom 1536-well plates using a Multidrop Combi (ThermoFisher Scientific, Waltham, MA) dispenser. After the assay plates were incubated at 37 C and 5% CO2 for an overnight, 23 nL of compounds dissolved in DMSO, positive controls or DMSO only was transferred to the assay plate by a Pintool station (Kalypsys, San Diego, CA). Compound transfer was followed by the addition of 1 uL of 0.25 ng/mL TGF-beta1 or assay buffer using two separate tips of Flying Reagent Dispenser (FRD, Aurora Discovery, San Diego, CA). The assay plates were incubated at 37 C and 5% CO2 for 5 hr. One uL of LiveBLAzer B/G FRET substrate (Life Technologies) was added using a Flying Reagent Dispenser (FRD, Aurora Discovery, San Diego, CA) and the plates were incubated at room temperature for 2 hr. Fluorescence intensity (405 nm excitation, 460 nm and 530 nm emissions) was measured using an Envision plate reader (PerkinElmer, Shelton, CT). For cytotoxicity read, 4 uL of CellTiter-Glo reagent (Promega Corporation, Madison, WI) was added to each well of the assay plates using FRD. After 30 min incubation at room temperature, the luminescence intensity was measured using ViewLux plate reader (PerkinElmer).
Background: Quantitative high-throughput screening tests each substance at several concentrations.
For the compound `CC(C)(O)c1ccc(CNC(=O)c2cccnc2Oc2ccc(F)cc2)cc1`, the Potency entry was “inactive”.
On to `COC(=O)c1ccc(I)cc1S(=O)(=O)NC(=O)Nc1nc(C)nc(OC)n1`, for which the Potency entry is “inactive”.
For the compound `CN(C)CCOC(c1ccccc1)c1ccc(Br)cc1` (stereo not given), the Potency entry is “inactive”.
As to `C/C=C/C(=O)CC`, the viability change, negative = cytotoxic is -21.1% [at 15.8 µM] (inactive).
On the same count and under the same terms, the same measure for `O=C(O)CNCC(=O)O`: 10.5% [at 6.97 µM] (inactive).
For `CNCCCCOc1ccccc1Cc1ccccc1`, the Potency entry is “inactive”.
For the compound `NCc1ccccc1Sc1ccccc1CO`, the Potency entry is “inactive”.
For `CN(C)CCN(Cc1ccsc1)c1ccccn1`, the Potency entry is “inactive”.
Consider `Nc1ccccc1S(=O)(=O)c1ccccc1`, for which the Potency entry was “inactive”.
Same read-out and setting: with `COc1cc2nc(Cl)nc(N)c2cc1OC` the entry was “inactive”.
On to `C[Si](C)(CCCN)O[Si](C)(C)CCCN`, for which the Potency entry was “inactive”.
On to `CC(CSC(=O)c1ccccc1)C(=O)N1C[C@@H](Sc2ccccc2)C[C@H]1C(=O)O` (stereo not given in full), for which the viability change, negative = cytotoxic was -6.88% [at 15.8 µM] (inactive).
Consider `COc1ccc(C(=O)c2ccc(OC)cc2O)c(O)c1`, for which the Potency entry is “inactive”.
Still for that read-out and setting: the same measure for `O=[N+]([O-])c1ccc2[nH]ncc2c1`: “inactive”; for `CCOC(=O)Cc1cccc2ccccc12`: “inactive”.
In the case of `Clc1ccc2c(c1)CCc1cccnc1C2=C1CCNCC1`, the Potency entry was “inactive”.
In the case of `CCOC(=O)C(O)c1ccccc1` (stereo not given), the Potency entry is “inactive”.
As for `CC[N+]1(CC)CCC(=C(c2ccccc2)c2ccccc2)C1C` (stereo not given), the Potency result is “inactive”.
Take `CC1CCC(=O)C1=O` (stereo not given): the Potency entry was “inactive”.
`CC/C=C\CCOC(=O)CC`: the Potency entry is “inactive”.
`CN(C)CCN(Cc1ccccc1)c1ccccn1`: the Potency entry is “inactive”.
`CCCCC(CC)COC(=O)CCCCCCCCC(=O)OCC(CC)CCCC` (stereo not given): the Potency result was “inactive”.
With `CCOc1ccc(O)cc1`, the Potency entry was “inactive”.
For the compound `O=P(O)(OCc1ccccc1)OCc1ccccc1`, the Potency entry is “inactive”.
In the case of `O=[N+]([O-])c1ccc(NCCO)c(OCCO)c1`, the Potency result was “inactive”.
As for `CCN(CC)c1ccc2c(-c3ccccc3C(=O)O)c3ccc(=[N+](CC)CC)cc-3oc2c1`, the Potency entry was “inactive”.
Consider `O=C(OCCCCCCOC(=O)c1ccccc1)c1ccccc1`, for which the Potency result was “inactive”.
`CCCCCCCCCCCc1ccccc1`: the Potency result is “inactive”.
Consider `CCCCCCCC/C=C\CCCCCCCC(=O)OCC`, for which the Potency result is “inactive”.
On the same count and under the same terms, the same measure for `COc1cc(Cl)c(OC)cc1N`: “inactive”; for `O=C1[C@H]2CCCC[C@H]2C(=O)N1CCCCN1CCN(c2nsc3ccccc23)CC1`: “inactive”.
Regarding `OC(CN1CCC(Cc2ccc(F)cc2)CC1)c1ccc(Cl)cc1` (stereo not given), the Potency entry was “inactive”.
Turning to `CO[C@@H]1[C@H](OC(=O)/C=C/C=C/C=C/C=C/C(=O)O)CC[C@]2(CO2)[C@H]1[C@@]1(C)O[C@@H]1CC=C(C)C`, the Potency entry was “inactive”.
Still for that read-out and setting: the same measure for `CCCCC(CC)COC(=O)COc1ccc(Cl)cc1Cl` (stereo not given): “inactive”; for `COCCCN1CCC(NC(=O)c2cc(Cl)c(N)c3c2OCC3)CC1`: “inactive”; for `O=CC1CC=CCC1` (stereo not given): “inactive”.
Turning to `CC(C)(CO)[N+](=O)[O-]`, the Potency entry was “inactive”.
With `CNC(=O)CN(CCN(CCN(CC(=O)[O-])CC(=O)NC)CC(=O)[O-])CC(=O)[O-].O.[Gd+3]`, the Potency result is “inactive”.
The same measure, in the same setting: the same measure for `C[N+]1(C)CCC(OC(=O)C(O)(c2ccccc2)C2CCCC2)C1` (stereo not given): “inactive”; for `O=C1C(O)=C(O)C(=O)C(O)=C1O`: “inactive”.
